Source: PubChem
Most compounds without a hit are left out; they make up all but 3.8% or so of the library.
Nrf2 ARE act: activators of Nrf2 (ARE) signaling; Potency, µM (doses to about 46.1 µM), for inactives: at the top dose activation, actives largely listed as activators; 410,000 compounds, 0.31% hits; AID 624171; AREc32 ARE-luciferase reporter (MCF7-derived line), luminescence, 24 h; also: % of control where 0% means no effect; nearly all actives have a fitted effect of over 65% in size
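For detection, Steady-Glo was added and plates sat 30 min at RT; before that, AREc32_Fluc cells grown overnight in OPTI-MEM/5% FBS had been treated with 23 nL compound for 24 hr at 37 deg C.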
IDH1 R132H inh: blocks human mutant IDH1 R132H enzyme; IDH1-R132H enzyme, NADPH consumption, diaphorase/resazurin fluorescence; Potency, µM (series often up to 76.6 µM), for inactives: at the top dose activity change, negative = inhibition, most hits filed as inhibitors; 390,000 compounds, 0.093% hits; AID 602179; also: % is scaled to controls: 0 for no effect and ±100 for the full control effect; nearly all actives have a fitted effect of over 65% in size
Target sequence (O75874 whole entry R132H, stated change not applied): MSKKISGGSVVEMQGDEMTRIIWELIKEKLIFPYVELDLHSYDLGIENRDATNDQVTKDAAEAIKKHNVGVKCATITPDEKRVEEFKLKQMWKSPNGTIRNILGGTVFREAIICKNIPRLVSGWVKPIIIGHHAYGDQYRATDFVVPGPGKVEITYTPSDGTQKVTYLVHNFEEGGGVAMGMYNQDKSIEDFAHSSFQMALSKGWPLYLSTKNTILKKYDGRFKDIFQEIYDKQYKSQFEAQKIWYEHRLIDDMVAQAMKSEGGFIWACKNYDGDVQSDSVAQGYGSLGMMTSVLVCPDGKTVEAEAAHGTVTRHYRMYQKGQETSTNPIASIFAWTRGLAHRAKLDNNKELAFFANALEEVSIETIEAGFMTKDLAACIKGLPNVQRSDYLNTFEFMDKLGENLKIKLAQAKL
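IDH1-R132H (0.5 ug/mL dispensed) in pH 7.5 Tris buffer was preincubated 30 min with compound, then given a substrate mix of 0.016 mM NADPH and 2 mM alpha-KG for 80 min at room temperature; remaining NADPH was read by diaphorase/resazurin fluorescence.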
A549 viability: kills or reduces viability of A549 cells in Nrf2 counter-screen | A549 ARE-Fluc cells, CellTiter-Fluor viability, 18-24 h | Potency, µM (doses to about 46 µM), for inactives: at the top dose activity change, negative = cytotoxicity, usual class: inhibitors | 390,000 compounds, 0.16% hits | AID 504648; also: % is scaled to controls: 0 for no effect and ±100 for the full control effect
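A549 ARE_Fluc cells in 5% FBS OPTI-MEM were exposed to compounds in concentration-response for 18-24 h at 37 deg C. Viability was read by CellTiter-Fluor fluorescence (Ex 405/Em 525) after 30 min, before the luciferase read.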
Nrf2 inh: inhibitors of Nrf2 signaling; A549 ARE-Fluc reporter, luciferase luminescence, 18-24 h; Potency, µM (top dose mostly 46 µM), for the others: at the highest dose activity change, negative = inhibition, most hits filed as inhibitors; 360,000 compounds, 2.1% hits; AID 504444; also: % is scaled to controls: 0 for no effect and ±100 for the full control effect; nearly all actives have a fitted effect of over 60% in size
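Nrf2 activity is the BugLite luminescence, read 15 min after reagent at room temperature, following CellTiter-Fluor cytotoxicity readout (30 min, 37C). Compound titrations were applied for 18-24 h to 5000 A549 ARE_Fluc cells/well in 5% FBS OPTI-MEM.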
ELG1 repair inh: ELG1-dependent DNA repair inhibition; HEK293T ELG1-luciferase reporter, luminescence, 16 h; DNA damage induced by 5-fluorouridine; Potency, µM (top dose mostly 46.1 µM), for the others: top-dose activity change, negative = inhibition, hits mostly inhibitors; 330,000 compounds, 2.3% hits; also: % is scaled to controls: 0 for no effect and ±100 for the full control effect; nearly all actives have a fitted effect of over 55% in size
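In this reporter screen, reduction of luminescence relative to DMSO vehicle indicated activity. Compounds and 5-fluorouridine were added together to 2,000 cells per well, incubated for 16 hr at 37 °C, then developed with ONE-Glo.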
* hit, by the source's call; ? = inconclusive; . = no result given; [ ] = dose if it differs, or a comment. Calls follow the shape of the dose curve; as a rule, active = well fitted curve in the direction sought with a large enough effect; inconclusive = small, poorly fitted or top-dose-only effect, or another doubt; inactive = no such curve, though single readings can be large; an effect the other way counts as inactive or inconclusive. Potency is read from the fitted curve at half-maximal effect.

SMILES | Nrf2 ARE act | IDH1 R132H inh | A549 viability | Nrf2 inh | ELG1 repair inh
O=C(/C=C/c1ccc([N+](=O)[O-])cc1)Nc1cccc(S(=O)(=O)NC2=NCCCCC2)c1 | 4.0% | 6.2% | -18.8% | 18.4µM* | 14.6µM*
O=C1NC(=O)C(c2ccccc2)(C2CCCC2)N1 (stereo not drawn) | -0.4% | 7.6% | 0.1% | 5.8% | .
CCn1c(SCC(=O)N2CCN(c3ccccc3)CC2)nc2c(c1=O)SC(C)C2 (stereo not drawn) | -0.6% | -1.9% | -0.1% | ? | 23.1µM*
COc1ccccc1NS(=O)(=O)c1cc(NC(=O)c2ccc(Cl)nc2)ccc1Cl | 0.0% | 5.3% | ? | 23.1µM* | 13µM*
Cc1ccc(NC2=CC(=O)C(=O)c3ccccc32)c(C)c1 | -0.7% | 0.0% | -5.1% | ? | 20.6µM*
Cc1ccc(C)c(Cn2c(=O)n(C(C)C)c(=O)c3oc4ccccc4c32)c1 | -1.4% | -12.0% | 1.4% | ? | .
COc1ccc(-n2nc3c(N4CCCC(C(=O)NCCc5ccccc5C)C4)nnc(C)c3c2C)cc1 (stereo not drawn) | -2.9% | 14.5% | -29.6% | ? | .
COC(=O)c1cc2c(-c3ccccc3)cc3ccccn3c-2c1C(=O)OC | 1.1% | -0.6% | ? | ? | 23.1µM*
CCc1ccc(OCC(=O)Nc2ccc3c(c2)c2ccccc2n3CC)cc1 | -1.0% | 7.1% | -15.7% | ? | .
CC(C)Cn1c(N)c(C(=O)COC(=O)c2cc3ccccc3cc2O)c(=O)n(C)c1=O | -0.5% | -9.9% | -4.9% | ? | 0.0%
COc1ccc(C2(O)CC3CCC(C2)N3c2cc(C)nc(-c3ccccc3)n2)cc1 (stereo not drawn) | 5.8% | 8.1% | -20.0% | ? | 18.4µM*
CCCN(CCC)C(=O)CSc1nc2n[nH]c(C)c2c(=N)n1-c1ccc(OC)cc1 | -0.7% | 2.2% | ? | 18.4µM* | ?
O=[N+]([O-])c1c(NCCO)cc(N2CCN(Cc3ccc4c(c3)OCO4)CC2)c2nonc12 | 0.9% | 3.1% | 5.1% | 7.2% | 20.6µM*
COc1ccc(CCNc2oc(/C=C/c3ccc(OC)c(OC)c3)nc2C#N)cc1 | 6.7% | 7.8% | 1.4% | 11.8% | .
C[C@@H]1CN([C@H](C)CO)C(=O)CCCn2cc(nn2)CO[C@H]1CN(C)S(=O)(=O)c1ccc2ccccc2c1 | -1.3% | -3.6% | . | . | .
COc1ccccc1NC(=O)C(C)OC(=O)c1cc2ccccc2[nH]1 (stereo not drawn) | 8.9% | -8.6% | -0.2% | 20.6µM* | ?
O=C(CSc1ccc2ccccc2c1)Nc1ccncc1 | -0.1% | -1.4% | -9.9%[1.84 µM] | 7.31µM* | -12.2%
S=C(NCC1CCCO1)Nc1ccc(Nc2ccccc2)cc1 (stereo not drawn) | 2.8% | 3.9% | -21.9% | 14.6µM* | -14.5%
COc1ccccc1/C=C/C(=O)N1CCN(S(=O)(=O)c2cc(C)ccc2C)CC1 | -0.6% | 2.7% | -2.3% | 16.4µM* | ?
COc1cc(NC(=O)CNC(=O)Cn2c(C)cc3ccccc3c2=O)cc(OC)c1OC | -0.3% | 6.0% | -12.0% | ? | -9.9%
O=C(COc1cccc(Cl)c1)Nc1nc(-c2ccc(S(=O)(=O)N3CCOCC3)cc2)cs1 | 0.4% | 0.7% | -3.4% | ? | 23.1µM*
C(=N\Nc1nc(Nc2ccccc2)nc(N2CCOCC2)n1)/c1c[nH]c2ccccc12 | 6.5% | 0.4% | ? | ? | 16.4µM*
CC(=O)Nc1ccc(NC(=O)COc2ccc(-c3ccc(C#N)cc3)cc2)cc1 | 0.1% | 2.2% | 1.2% | 8.6% | 14.5%
COCCN1C(=O)/C(=C/c2ccc(Oc3ccc([N+](=O)[O-])cn3)c(OC)c2)SC1=Nc1ccccc1 | 0.2% | 11.2% | -11.9% | -16.6% | 2.59µM*
CCCCN(CCCC)S(=O)(=O)c1ccc(NS(=O)(=O)c2ccc(NC(C)=O)cc2)cc1 | 0.2% | -7.0% | -9.9%[1.84 µM] | 16.4µM* | -5.8%
